Screens as filed in PubChem BioAssay.
JMJD2E inh: inhibitors of human JMJD2E histone demethylase; JMJD2E catalytic domain, FDH-coupled NADH fluorescence (FDH is formaldehyde dehydrogenase); Potency, µM (doses to about 57.1 µM), most hits filed as inhibitors; actives 1.6% (n = 230,000); AID 2147; active = well fitted inhibition curve with a large enough effect, not every such curve was filed as active; inconclusive = small, poorly fitted or top-dose-only effect, or another doubt; inactive = no such curve, though single readings can be large or run the other way; also: nearly all actives have a fitted effect of over 50% in size
JMJD2A Tudor inh: blocks the human JMJD2A Tudor domain; O75164; AlphaScreen JMJD2A-Tudor / H3K4me3 peptide binding; Potency, µM (titrated, usually from 114 µM), usual class: inhibitors; actives 4.4% (n = 390,000); AID 504339; also: nearly all actives have a fitted effect of over 50% in size
BAZ2B inh: inhibitors of human BAZ2B bromodomain. AID 504333. Q9UIF8. actives 4.4% (n = 360,000). Potency, µM (top dose mostly 114 µM), usual class: inhibitors. AlphaScreen BAZ2B-H3K14Ac peptide displacement; also: nearly all actives have a fitted effect of over 60% in size
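Inhibition is scored as reduced AlphaScreen emission. The BAZ2B/b-H3(5-23)K14Ac complex (50 nM each) in PBS pH 7.4, 0.01% Tween-20 meets compound (up to 110 uM) for 30 min at RT before bead addition.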
HP1b chromo inh: HP1-beta chromodomain-methylated histone interaction inhibition. P83916. AlphaScreen HP1-beta / biotin-H3K9me3 peptide binding. Potency, µM (titrated, usually from 114 µM), actives largely listed as inhibitors. actives 0.56% (n = 390,000); also: nearly all actives have a fitted effect of over 70% in size
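Compound inhibition of the preformed complex between 50 nM HP1-beta and 50 nM biotinylated H3K9me3 peptide was read by AlphaScreen. Buffer was PBS pH 7.4 with 0.01% Tween-20. Incubations ran 30 min at room temperature, with 10 ug/mL donor/acceptor beads.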
L3MBTL1 inh: blocks human L3MBTL1; Q9Y468; AlphaScreen L3MBTL1–H3K9me1 peptide binding; Potency, µM (titrated, usually from 57.1 µM), most hits filed as inhibitors; actives 0.66% (n = 230,000); AID 485360; also: nearly all actives have a fitted effect of over 60% in size
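First, the protein-peptide complex forms for 30 min at room temperature (L3MBTL1 50 nM, biotinylated H3K9me1 peptide 75 nM). Next, compounds are pin-transferred and incubated 30 min. Finally, AlphaScreen beads are added and read after 30 min.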
PI5P4Ka inh: inhibitors of human PI5P4K alpha | PI5P4Kalpha enzyme, ADP-Glo luminescence, 60 min; stronger effect = lower value | max response, % | actives 1.2% (n = 330,000); active = max response of -50% or lower; inconclusive = between -30% and -50%; inactive = -30% or higher; also: value at the top dose of about 77 µM
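Controls without substrate or without enzyme flank wells where PI5P4Kalpha converts substrate using 5 microM ATP (final). Incubation lasts 60 minutes at room temperature; ADP formed is read by ADP-Glo luminescence.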
A number is an active result; [ ] = dose if it differs, or a comment. Compounds with a hit are over-represented: about 5.7% of the library has one in this group of screens. Unless noted, calls follow the shape of the dose curve; as a rule, active = well fitted inhibition curve with a large enough effect; inconclusive = small, poorly fitted or top-dose-only effect; inactive = no such curve, though single readings can be large or run the other way.

What do the screens show for `O=C(NC1CCCCC1)C(c1ccc(C(F)(F)F)cc1)n1c(=O)c(-c2ccco2)nc2ccccc21` (stereo unspecified)?
PI5P4Ka inh: -75.2

Results for Fc1cccc(CN2CCCCCCC2)c1 ?
JMJD2E inh: inactive; JMJD2A Tudor inh: 2µM; BAZ2B inh: inconclusive; HP1b chromo inh: inconclusive; L3MBTL1 inh: inactive

What do the screens show for `CCCN1CNc2c(c(=O)[nH]c(=S)n2CCc2cc(Cl)ccc2Cl)C1`?
JMJD2A Tudor inh: inactive; HP1b chromo inh: inactive

Results for CCOC(=O)CNC(=O)Nc1cc(C(=O)NCc2ccccc2OC)ccc1N1CCCC1 ?
JMJD2A Tudor inh: inactive; BAZ2B inh: inactive; HP1b chromo inh: inactive

How did CCOc1ccc(-n2nc3cc(C)c(NC(=O)c4cc(OCC)c(OCC)c(OCC)c4)cc3n2)cc1 do in these assays?
JMJD2A Tudor inh: inactive; BAZ2B inh: inactive; HP1b chromo inh: inactive

Results for CCOC(=O)c1noc2nc(C)n(Cc3cccc(C#N)c3)c(=O)c12 ?
JMJD2A Tudor inh: inactive; BAZ2B inh: inactive; HP1b chromo inh: inactive

How did CCCCCCCC(=O)Nc1ccc(C(=O)N/N=C/c2cccc([N+](=O)[O-])c2)cc1 do in these assays?
JMJD2E inh: inactive; JMJD2A Tudor inh: inactive; BAZ2B inh: inactive; HP1b chromo inh: inactive; L3MBTL1 inh: inactive; PI5P4Ka inh: inactive

Results for COC(=O)c1ccc2c(=O)n(CCN3CCOCC3)c(SCC(=O)Nc3ccc(OC)cc3OC)nc2c1 ?
JMJD2A Tudor inh: 45µM; BAZ2B inh: inactive; HP1b chromo inh: inconclusive; PI5P4Ka inh: inactive

Results for O=c1[nH]cnc2c1ncn2-c1ccc(Cl)cc1 ?
JMJD2A Tudor inh: inactive; HP1b chromo inh: inactive; PI5P4Ka inh: inactive

How did COc1ccc2nc(C)cc(Sc3nc4ccccc4s3)c2c1 do in these assays?
JMJD2E inh: inconclusive; JMJD2A Tudor inh: 79.4µM; BAZ2B inh: inactive; HP1b chromo inh: inactive; L3MBTL1 inh: inactive; PI5P4Ka inh: inactive

Results for COC(=O)Cc1c(C)nc2nc(-c3ccc(Cl)cc3)[nH]n2c1=O ?
JMJD2E inh: inconclusive; JMJD2A Tudor inh: inactive; BAZ2B inh: inactive; HP1b chromo inh: inactive; PI5P4Ka inh: inconclusive

Results for COC(=O)[C@@]1(Cc2ccccc2)[C@H]2c3cc(C(=O)N4CCCC4)n(CCO)c3C[C@H]2CN1C(=O)c1ccccc1 ?
JMJD2E inh: inactive

What do the screens show for `CN1CCCN(Cc2ccccc2Br)CC1`?
JMJD2A Tudor inh: 0.89µM; BAZ2B inh: inconclusive; HP1b chromo inh: inconclusive; L3MBTL1 inh: inactive; PI5P4Ka inh: inactive

Results for CCC(C)C(=O)Nc1nc(C)c(-c2csc(Nc3cc(OC)ccc3OC)n2)s1 (stereo unspecified) ?
JMJD2E inh: inconclusive; JMJD2A Tudor inh: 50.1µM; BAZ2B inh: 50.1µM; HP1b chromo inh: inactive; L3MBTL1 inh: inactive; PI5P4Ka inh: inactive

How did COc1ccc(C2=CC(=O)C=CC2=O)cc1 do in these assays?
JMJD2E inh: 14.1µM; BAZ2B inh: 10µM

Results for CCOC(=O)CC1=NN(c2ccccc2)C(=O)/C1=C\c1ccc(N(C)C)cc1 ?
JMJD2E inh: inactive; JMJD2A Tudor inh: 10µM; BAZ2B inh: 5.6µM; HP1b chromo inh: inconclusive; L3MBTL1 inh: inactive; PI5P4Ka inh: inactive

Results for CCn1c(SCC(=O)Nc2ccc3c(c2)oc2ccccc23)nnc1-c1ccc(N)cc1 ?
JMJD2E inh: inactive; JMJD2A Tudor inh: inconclusive; BAZ2B inh: inactive; HP1b chromo inh: inactive

How did CNc1ccc(N=Nc2cccc3ncccc23)cc1 do in these assays?
JMJD2A Tudor inh: 14µM; HP1b chromo inh: 40µM; PI5P4Ka inh: inactive

How did CN(C)c1ccc(CNc2ccccn2)cc1 do in these assays?
JMJD2A Tudor inh: 56µM; BAZ2B inh: 50µM; HP1b chromo inh: inactive; L3MBTL1 inh: inactive; PI5P4Ka inh: inactive

Results for COc1cccc(N2CCN(c3ccc4nnc(CCC(=O)Nc5cccc(C(C)=O)c5)n4n3)CC2)c1 ?
JMJD2A Tudor inh: 16µM; BAZ2B inh: inactive; HP1b chromo inh: inactive; PI5P4Ka inh: inactive

Results for O=C1COc2cc(S(=O)(=O)NCc3ccco3)c(Cl)cc2N1 ?
JMJD2A Tudor inh: inactive; BAZ2B inh: 50µM; HP1b chromo inh: inactive; L3MBTL1 inh: 32µM
